The source made the active and inactive calls. No rule for the calls is given here.
experiment: anti-RSV activity of probe candidates, cell-based (AID 2405); conditions: RSV cytopathic effect inhibition, HEp-2 cells, hits give high values; at 100 µM unless noted

Maximum inhibition, inactive:
COc1ccc(Cn2nc(C)cc2OC(=O)c2c(F)cccc2F)cc1 1.12% [at 0.39 µM], O=C(CSc1nc2ccc(F)cc2c(=O)n1-c1ccccc1)Nc1ccc2c(c1)CCC2 14.7%, O=C(CSc1nc2ccccc2c(=O)n1-c1ccc(Cl)c(Cl)c1)Nc1ccc2c(c1)CCC2 5.37%, COc1ccc(Cn2nc(C)cc2OC(=O)c2c(F)ccc(C)c2F)cc1 1.16% [at 50 µM], Cc1ccc2nc3n(c(=O)c2c1)CCC3 2%, COc1ccc(-c2csc(N(C)C(=O)c3ccccc3Cl)n2)cc1 2.66% [at 12.5 µM], OC1c2cc(I)ccc2N=C2CCCN21 (stereo not drawn) 0.75% [at 50 µM], O=c1c2cc(Cl)cc(Cl)c2nc2n1CCC2 5.87%, Cc1ccc2nc(SCC(=O)Nc3ccc4c(c3)CCC4)n(-c3ccccc3)c(=O)c2c1 47.5% [at 12.5 µM], O=C(CSc1nc2ccccc2c(=O)n1-c1ccc(Cl)cc1)Nc1ccc2c(c1)CCC2 11.5% [at 25 µM], O=C(Nc1nc(-c2ccc(Cl)cc2)cs1)c1ccccc1Cl 4.1%, COc1ccc(-c2csc(N(CCCN(C)C)C(=O)c3ccccc3C)n2)cc1 0.96% [at 0.2 µM], COc1ccc(-c2csc(N(C(=O)c3ccccc3Cl)C(C)C)n2)cc1 6.99% [at 25 µM], CC(=O)Nc1ccc2nc3n(c(=O)c2c1)CCC3 1.57% [at 50 µM], CCCN(C(=O)c1ccccc1Cl)c1nc(-c2ccc(OC)cc2)cs1 14.1% [at 50 µM], CC1CCCC(C)N1CCCNC(=O)c1cc2c(s1)-c1ccccc1OC2 (stereo not drawn) 0.79% [at 0.78 µM], OC1c2cc(Cl)cc(Cl)c2N=C2CCCN21 (stereo not drawn) 4.35%, COc1ccc(-c2csc(N(Cc3ccccc3)C(=O)c3ccccc3Cl)n2)cc1 10.1% [at 25 µM], COc1ccc(Cn2nc(C)cc2OC(=O)c2ccccc2)cc1 0.91% [at 25 µM], COc1cccc(-n2c(SCC(=O)Nc3ccc4c(c3)CCC4)nc3ccccc3c2=O)c1 8.16%, COc1cccc2c(=O)n(-c3ccccc3)c(SCC(=O)Nc3ccc4c(c3)CCC4)nc12 21.8%, OC1c2cc(Br)ccc2N=C2CCCCN21 (stereo not drawn) 6.83%, O=C(CSc1nc2cccc(F)c2c(=O)n1-c1ccccc1)Nc1ccc2c(c1)CCC2 20.4%, CC1CC(C)CN(C(=O)CSc2nc3ccccc3c(=O)n2-c2ccc(F)cc2)C1 (stereo not drawn) 2.13%, O=c1c2cc(Br)ccc2nc2n1CC/C2=C/c1ccccc1 10.8%, O=C(CSc1nc2ccccc2c(=O)n1-c1ccc(F)cc1F)Nc1ccc2c(c1)CCC2 5.7% [at 25 µM], CCCCN(C(=O)c1ccccc1Cl)c1nc(-c2ccc(OC)cc2)cs1 5.05% [at 25 µM], OC1c2c(F)cccc2N=C2CCCCCN21 (stereo not drawn) 1.87% [at 12.5 µM]
